Shown are actives, neighbours in structure and some others; about 5% of the full set was active somewhere.
UCHL1 block: human UCHL1 deubiquitinase inhibition. purified UCHL1, Ub-rhodamine cleavage fluorescence. inhibition, % at 20 µM. 47,000 tested, 0.2% active. AID 1645859
Target sequence (P09936 whole entry, looked up): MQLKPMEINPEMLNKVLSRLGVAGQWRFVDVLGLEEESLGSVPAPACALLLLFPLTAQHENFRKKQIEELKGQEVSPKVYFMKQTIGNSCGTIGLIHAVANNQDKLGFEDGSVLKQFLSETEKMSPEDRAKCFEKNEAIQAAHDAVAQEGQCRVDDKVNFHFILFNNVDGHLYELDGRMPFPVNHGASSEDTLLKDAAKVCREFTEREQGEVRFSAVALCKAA
USP8 inh: blocks human USP8 ubiquitin-rhodamine cleavage. AID 1645853. inhibition, % at 20 µM. purified USP8, Ub-rhodamine cleavage fluorescence, 30 min. 47,000 tested, 4.2% active. P40818
USP7 inh: inhibitors of human USP7 deubiquitinase | 47,000 tested, 0.3% active | purified USP7, Ub-rhodamine cleavage fluorescence | Q93009 | AID 1645854 | inhibition, % at 20 µM
USP10 inh: human USP10 deubiquitinase inhibition; purified USP10, Ub-rhodamine fluorescence, 60 min; AID 1645856; inhibition, % at 20 µM; Q14694; 47,000 tested, 1.1% active
Starred values were filed as active, the others as inactive; . = no result given. Cut-off read from the data, not from the text of the source: active = inhibition above about 30%; inactive = the rest.

SMILES	UCHL1 block	USP8 inh	USP7 inh	USP10 inh
CCn1c(C)c(-c2nc(C3CC3)no2)c(S(=O)(=O)Nc2ccccc2)c1C	-1	0	-12	-1
COc1ccc2cc3c(nc2c1)OC(=O)N(Cc1ccccc1)C3	2	32*	7	5
Cc1nc2ccc(C(=O)Nc3cc(Cl)cc4cccnc34)cc2nc1C	4	87*	-9	-7
Cc1ccc(Cn2cc(-c3noc(-c4ccncc4)n3)nn2)cc1	2	3	4	0
COc1ccc(C(=O)C(C)OC(=O)c2cccc(S(=O)(=O)Nc3cc([N+](=O)[O-])ccc3OC)c2)c(OC)c1 (centres undefined)	6	20	17	37*
O=C(Cn1c(-c2ccc(F)cc2)nc2ccccc21)NC1CCCCC1	-1	34*	-48	-3
Cc1cc(N2CC3(CCCCC3)OC2=O)nc(C2CCN(S(C)(=O)=O)CC2)n1	5	31*	5	-1
Cc1ccc(-c2ncc(C(=O)Nc3ccc(F)cc3)c(-c3ccncc3)n2)cc1	-15	48*	-16	-8
Cc1cc(=O)n2[nH]c(CNc3cc(Cl)ccc3C)nc2n1	1	-30	2	-4
NS(=O)(=O)c1ccc(C(=O)Nc2cccc(-c3ccc4nncn4n3)c2)cc1	3	34*	3	2
COc1ccc(CC(=O)Nc2ccccc2C(=O)Nc2ccc(OC)cc2)cc1	2	2	0	-3
COc1ccc(Cn2nnnc2CN2CCC(Nc3nc(C)cc(=O)[nH]3)CC2)cc1	-5	-50	-4	-2
O=C(CCc1ccccc1)Nc1ccc2c(c1)nc1n2CCN(C2CCCC2)C1	-11	31*	-17	-4
O=C(Nc1ccc2c(c1)OCO2)c1cncc(NS(=O)(=O)c2ccc3c(c2)OCCO3)c1	-6	45*	-13	-8
CC1=CC(=O)C(C2=C(O)C(=O)C(C)=CC2=O)=C(O)C1=O	13	32*	-122	8
Cc1ccc(NCc2cc3c(C(C)(C)C)nn(-c4ccc(Cl)cc4)c3[nH]c2=O)cc1C	-1	88*	4	9
COC(=O)c1cc2c(ccn2-c2ccc(F)cc2)n1CC(=O)NC1CCCCC1	-3	34*	7	16
O=C(/C=C/c1cccc([N+](=O)[O-])c1)N1CCc2ccccc21	6	84*	11	16
O=C(COC(=O)c1n[nH]c2ccccc12)Nc1ccc(N2CCCCC2)cc1	0	5	11	4
COc1ccc(N2CC(C(=O)NCc3cccnc3)CC2=O)cc1Cl (centres undefined)	0	-1	0	0
Cn1c(CN2CCOCC2)nnc1SCc1c(F)cccc1Cl	-2	-2	-2	1
O=C1c2ccccc2NC2(C(=O)Nc3ccc(Br)cc32)N1c1ccccc1 (centres undefined)	6	33*	-7	6
O=C(Cn1c(=O)[nH]c2ccccc2c1=O)NC1CCCC1	2	0	2	0
NS(=O)(=O)c1ccc(NC(=O)Cn2cnc3cc([N+](=O)[O-])ccc3c2=O)cc1	2	55*	1	-2
CCCn1cnc2cc(-c3noc(CNC(=O)c4cccs4)n3)ccc21	0	33*	6	-2
SMILES	UCHL1 block	USP8 inh	USP7 inh	USP10 inh
COc1cc(OC)cc(-c2nc(-c3cn(-c4cccc(F)c4)nn3)no2)c1	5	62*	8	5
COC(=O)c1cn(CC(=O)N2CCCc3ccccc32)c2ccccc12	3	9	4	0
COc1ccc(CNc2ccc(C(=O)OCc3ccccc3F)cc2S(=O)(=O)Nc2cccc(OC)c2)cc1	2	8	6	33*
O=C(Nc1cc(=O)[nH]c2nc(COc3ccccc3)nn12)c1ccc(Cl)cc1	1	35*	6	19
Cc1nc(-c2noc(-c3cccc(F)c3)n2)cn1CC(=O)Nc1ccccc1	18	38*	-33	62*
COc1cc(OC)c(NC(=O)Cn2c(=O)n(-c3ccc(CC(=O)NCC4CCCO4)cc3)c(=O)c3ccccc32)cc1Cl (centres undefined)	4	0	4	0
O=C(OC1CCCCC1N1CCC(c2ccccc2)CC1)c1ccccc1 (centres undefined)	-15	17	-10	-11
Cc1ccc(C(=O)N2CCC3(CC2)COCCN(Cc2cccnc2)C3)cc1	-4	-37	0	-4
COCc1cc(=O)[nH]c(N=C(NC(=O)c2ccccc2)Nc2ccccc2C)n1	3	17	5	0
Nc1c(-c2ccc(Cl)cc2)cnc2nc(Sc3ncc(C(F)(F)F)cc3Cl)nn12	2	35*	9	23
COc1ccc(OCCCC(=O)Nc2ccccc2-c2nc3ccccc3[nH]2)cc1	2	35*	3	-8
CCOc1ccccc1NC(=O)Cn1c(=O)n(CCC(=O)NC2CCCC2)c(=O)c2cc(OC)c(OC)cc21	1	0	6	-2
O=C(CCc1nc2cccnc2n1Cc1ccccc1)N1CCCCC1	2	-4	-9	-1
O=C(Nc1ccc(Cn2cnc(-c3nc(-c4ccccc4)no3)c2)cc1)c1ccccc1F	11	47*	16	21
CCc1cc(=O)[nH]c(NC2CCN(C(=O)C3(c4ccc(OC)cc4)CC3)CC2)n1	2	6	4	0
COc1ccc(Cl)cc1NC(=O)c1cc(-c2ccncc2)n[nH]1	-2	16	0	-2
Cc1ccc(C(=O)Nc2cc3c4c(c2)CC(=O)N4CCC3)cc1C	0	30*	1	-4
O=C(COC(=O)c1n[nH]c2ccccc12)Nc1ccc2c(c1)CCC2	1	30*	12	11
Cc1cccc(C(=O)Nc2cc3c4c(c2)CC(=O)N4CCC3)c1	1	39*	0	-2
COc1ccc(C(C(=O)NC2CCCCC2)N(Cc2ccccc2Cl)C(=O)c2ccco2)cc1OC (centres undefined)	-2	-61	-7	-7
CCOc1ccc(CNC(=O)CCC(=O)N2CCOc3ccc(C)cc32)cc1	2	-7	-3	0
COc1ccc(-c2nnc3ccc(N4CCCC4)nn23)cc1	-2	2	-6	-4
O=C(CCCc1nnc2c(=O)n(-c3cccc(F)c3)ccn12)NCc1ccc(F)cc1	11	48*	24	19
CCc1cccc2c(C(=O)COc3ccc(C#N)cc3)c[nH]c12	4	82*	3	16
Cn1c(=O)c2c(nc(NCc3ccccc3)n2CC(O)CN2CCN(Cc3ccccc3)CC2)n(C)c1=O (centres undefined)	4	-222	0	-4
Cc1ccc(CC(=O)Nc2ccc3c(c2)Sc2ncccc2C(=O)N3C)cc1	-2	-5	4	-3
COc1ccccc1-c1nc(-c2cn(-c3cccc(Cl)c3)nn2)no1	27	96*	51*	71*
CNc1nc(C2CCN(C(=O)C3(c4cccc(C)c4)CCOCC3)C2)nc2c1CN(C)CC2 (centres undefined)	-8	-6	-3	-8
Cc1ccc(S(=O)(=O)Nc2ccc(NC(=O)CC3OC(=O)c4ccccc43)cc2)cc1[N+](=O)[O-] (centres undefined)	3	-79	3	4
